# From PubChem BioAssay
# WT yeast gro inh – growth inhibition of WT strain, primary screen, mitochondrial fusion inhibitor project, WT and mutant strains, chemical genetic; mitochondrial fusion phenotypic screen; inhibition, % at 10 µM; hit rate 2.1% among 190,000; AID 1362, 2008; in the data active = inhibition above about 58%; tested in S. cerevisiae
# SKKanGAS inh – S. pyogenes SKKanGAS growth inhibitors in kanamycin, primary screen, streptokinase expression inhibitor project, SKKanGAS strain, BacTiter-Glo luminescence | hit rate 1.3% among 300,000 | 6 h | inhibition, % at 7.5 µM | AID 1662, 2009;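 active = mean replicate score, as percent of positive control median, at least 50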;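 note: strain carries kanamycin resistance gene driven by streptokinase promoter and grows in 40 µg/ml kanamycin; loss of luminescence reflects streptokinase promoter inhibition or plain growth inhibition; 0% = median of DMSO wells and 100% = positive control at its reference dose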
# PHOSPHO1 block – PubChem AID 1565; Phosphoethanolamine/phosphocholine phosphatase (Homo sapiens), Q8TCT1; recombinant PHOSPHO1, absorbance phosphatase assay; inhibition, % at 13.3 µM; hit rate 1.1% among 290,000; in the data active = inhibition above about 60%
# TPT1 inh – Candida albicans TPT1 enzyme inhibitors, primary screen, biochemical, fluorescence polarization | tRNA 2'-phosphotransferase TPT1 (Candida albicans SC5314) | recombinant caTPT1, FP RNA substrate dephosphorylation | inhibition, % at 5 µM | hit rate 0.81% among 300,000 | AID 1962, 2009;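 active = inhibition above the mean of all tested compounds plus 3 SD, set per screening campaign, cut at about 24% in these data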;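 note: plate controls were DMSO alone for no effect and ferristatin control at 100 nM for full effect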
# Rtt109 Vps75 – inhibitors of C. albicans Rtt109/Vps75 HAT, primary screen, biochemical, ThioGlo CoA-SH fluorescence, plate reader; purified Rtt109/Vps75, 4 h; inhibition, % at 34.9 µM; hit rate 0.16% among 330,000;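 active = inhibition of at least 50% in every replicate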
# Target sequence (Q5AAJ8 whole entry, looked up): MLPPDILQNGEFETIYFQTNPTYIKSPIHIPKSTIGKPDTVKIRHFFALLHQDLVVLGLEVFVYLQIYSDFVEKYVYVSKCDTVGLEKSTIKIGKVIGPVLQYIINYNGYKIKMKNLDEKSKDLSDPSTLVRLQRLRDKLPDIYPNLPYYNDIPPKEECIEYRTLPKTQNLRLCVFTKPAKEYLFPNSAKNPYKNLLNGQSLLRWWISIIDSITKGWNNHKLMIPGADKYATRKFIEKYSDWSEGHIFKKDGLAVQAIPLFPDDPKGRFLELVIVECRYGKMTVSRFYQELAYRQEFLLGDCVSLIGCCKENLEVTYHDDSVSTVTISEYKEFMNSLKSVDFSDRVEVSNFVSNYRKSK
# Platelet DG rel – inhibitors of platelet dense granule secretion, primary screen, cell-based, MLPCN, human platelets; inhibition, %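 (compounds screened at 7.5 µM in platelet-rich plasma)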; AID 1663, 2009; human platelet-rich plasma, SFLLRN dense granule ATP release, luminescence; hit rate 0.22% among 300,000;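 active = mean replicate score, as percent of positive control, at or above 50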
# Starred values were filed as active, the others as inactive; . = no result given. An excerpt weighted towards active compounds, which were near 3.9% of everything screened.
SMILES,WT yeast gro inh,SKKanGAS inh,PHOSPHO1 block,TPT1 inh,Rtt109 Vps75,Platelet DG rel
Cc1cc2nc(C)n(CCCN)c2cc1C,-4,7,60*,1,10,6
CCOc1cc2[nH]c(=S)n(C3CC3)c(=O)c2cc1OCC,-2,3,6,0,2,0
CC(=O)c1ccc(NC(=O)C(C)O/N=C(\N)c2ccccc2)cc1 (centres undefined),.,.,.,.,-9,.
O=C(Nc1cccc(C(F)(F)F)c1)c1cccnc1NCCc1ccccc1,87*,29,-7,-3,-15,5
Cc1ccc(Cl)cc1NC(=O)[C@@H]1CCC(=O)N1C1OC(=O)c2ccccc21 (some centres undefined),.,3,-2,0,-13,-3
O=C(NCCCn1ccnc1)c1ccc(Br)s1,.,8,21,.,-8,10
CC[C@]12c3[nH]c4cc(-c5ccco5)ccc4c3CCN1C(=O)[C@@H](CC(=O)NC(C)(C)C)C[C@@H]2C(=O)N1CCN(C(=O)c2ccco2)CC1,.,.,.,.,-1,.
CS(=O)(=O)c1nsc2nc(=O)c(/C=C3\C=Nc4ccccc43)c(N)n12,-2,20,1,5,8,12
COc1ccc(C(=O)Nc2ccc(OCC(F)(F)C(F)F)c(C(F)(F)F)c2)cc1OC,53,13,6,-4,-5,-1
CO/N=C(\c1nonc1N)N1CCN(c2ccc(Cl)cc2[N+](=O)[O-])CC1,75*,1,42,0,5,0
CCCn1c(NC(=O)C2CCN(S(=O)(=O)c3cccs3)CC2)nc2ccccc21,36,51*,10,-2,2,5
CC(C)(C)c1ccc(C(=O)CC(=O)c2cc(Cl)ccc2O)cc1,65*,91*,1,-1,2,3
CC(c1ccccc1)N(CC(=O)NC1CCCCC1)S(=O)(=O)c1cccc(C(F)(F)F)c1 (centres undefined),69*,27,10,1,2,-2
O=S(=O)(Nc1ccc(-n2cnnn2)cc1)c1cccs1,.,.,.,.,9,.
C/C(=C/CCC(C)[C@H]1CC[C@@]2(C)C3=C(CC[C@]12C)[C@@]1(C)CCC(=O)C(C)(C)[C@@H]1CC3)C(=O)O (some centres undefined),41,105*,6,0,-3,-9
O=c1cc(COc2ccccc2[N+](=O)[O-])nc2sccn12,.,-10,-23,0,.,6
O=C(OCC(=O)N1CCc2ccccc2C1)c1cccs1,17,6,65*,0,3,-1
O=C1CC2(CCN(C(=O)c3cccc(Br)c3)CC2)Oc2ccccc21,.,-5,.,2,0,0
CC(CO)Nc1nc(SCc2ccccc2)nc2sc3c(c12)CCC3 (centres undefined),75*,15,-23,0,-2,0
CCc1nnc(SCC(=O)Nc2ccc(NC(C)=O)cc2)n1-n1cccc1,.,3,.,-6,-14,6
COC(=O)c1ccc(N2C(=O)CC(Sc3n[nH]c(C)n3)C2=O)cc1 (centres undefined),3,-3,85*,5,-3,5
Nc1ccc(O)c([N+](=O)[O-])c1,.,.,.,.,-10,.
O=c1[nH]c(SCc2n[nH]c(=S)n2-c2ccccc2)nc2sc3c(c12)CCC3,-5,3,85*,0,7,-9
Oc1ccc(/C=N/Nc2nccnc2Cl)cc1,11,21,-1,-2,-16,98*
O=c1cc(CN2CCN(C/C=C/c3ccccc3)CC2)c2cc(O)c(-c3ccccc3)cc2o1,84*,-3,16,0,-8,-7
CCOC(=O)CN1C(=O)CC(c2ccc([N+](=O)[O-])cc2)C1=O (centres undefined),.,2,.,-2,-1,3
O=c1c2cc(Br)ccc2nc(-c2ccc(Cl)cc2)n1O,.,89*,33,-3,0,6
C[C@H](CO)N1C[C@H](C)[C@@H](CN(C)C(=O)Nc2ccccc2)Oc2ccc(NC(=O)Cc3ccccc3)cc2C1=O,.,.,.,.,4,.
